HCMV antiviral: inhibitors of human cytomegalovirus. HFF cells, HCMV-luciferase reporter, 72 h; active compounds read low. actives 4.5% (n = 410,000). AID 1259415. activity change, negative = inhibition, % at 57.5 µM; in the data active = activity change below about -60%; inconclusive = no clear call, values can overlap the other calls; inactive = above about -39%
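Compounds were evaluated in HFFs infected with an HCMV luciferase reporter virus (MOI 1 PFU/cell). Luciferase in lysates collected 72 h post infection served as the replication measure.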
Pf growth 48h: inhibits P. falciparum growth in the first generation, 48 h | AID 504832 | Potency, µM (top dose mostly 28.7 µM), most hits filed as inhibitors | P. falciparum luciferase growth in erythrocytes, 48 h | actives 5.9% (n = 310,000)
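Luciferase-expressing parasites in RBCs, 2% Hct / 0.1% parasitemia final; RPMI 1640 + 0.5% Albumax; 37 C, 5% CO2, one generation; luminescence read-out, lower signal = inhibition.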
Pf growth 96h: P. falciparum growth inhibition at 96 hour, primary screen for plastid delayed-death inhibitors. P. falciparum luciferase reporter growth, 96 h. Potency, µM (doses to about 28.7 µM), actives largely listed as inhibitors. actives 6.9% (n = 320,000). AID 504834
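Compounds incubated with erythrocytes infected by luciferase-expressing P. falciparum (2% hematocrit, 0.05% parasitemia final) for 96 hours, 37 C in 5% CO2. Growth inhibition scored as decreased luciferase luminescence.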
HCV inh: inhibitors of hepatitis C virus infection. actives 3.4% (n = 340,000). Potency, µM (series often up to 41.8 µM), usual class: inhibitors. Huh7.5.1 HCVcc-Cre infection, luciferase reporter, 44 h
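HCVcc-Cre virus at an moi near 0.5 was added right after compound to cells cultured 4 h from seeding (1,000 cells/well). Luciferase activity was determined 44 h later, 15 min after substrate addition at RT.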
SARS PLP yeast: inhibitors of SARS-CoV papain-like protease in yeast; actives 0.19% (n = 330,000); S. cerevisiae expressing SARS-CoV PLpro, growth rescue; Potency, µM (top dose mostly 32.9 µM), actives largely listed as activators; AID 485353; calls by dose curve; also: nearly all actives have a fitted effect of over 55% in size
Sm TGR inh: blocks Schistosoma mansoni thioredoxin glutathione reductase. Q962Y6. AID 485364. purified TGR, DTNB reduction, TNB absorbance 405 nm. Potency, µM (titrated, usually from 114 µM), most hits filed as inhibitors. actives 3% (n = 360,000); also: nearly all actives have a fitted effect of over 60% in size
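Kinetic colorimetric format: TGR-catalysed, NADPH-driven DTNB reduction monitored via TNB absorbance. Enzyme dispensed at 20 nM; compound exposure 15 min at room temperature before reaction start.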
Numbers stand for hits; - = inactive; ? = inconclusive; . = no result given; [ ] = remark or other dose. The list is not random: actives were taken first. Their share in the collection is about 15%. Unless noted, calls follow the shape of the dose curve; as a rule, active = well fitted curve in the direction sought with a large enough effect; inconclusive = small, poorly fitted or top-dose-only effect, or another doubt; inactive = no such curve, though single readings can be large; an effect the other way counts as inactive or inconclusive.

SMILES | HCMV antiviral | Pf growth 48h | Pf growth 96h | HCV inh | SARS PLP yeast | Sm TGR inh
C(=C\c1ccco1)/c1ccc2ccccc2n1 | - | - | - | - | - | 7.9µM
COc1ccc(OC)c(C2N(c3ccc(Cl)cc3)C(=O)C3CCCN32)c1 (centres undefined) | - | - | 9.28µM | - | - | -
COc1cccc(CN2CCN(C3CCN(c4cccc(C)c4C)CC3)CC2CCO)c1 (centres undefined) | - | ? | - | 11.2µM | - | ?
CCOc1ccc(C2N(c3ccc(F)cc3)C(=O)C3CCCN32)cc1 (centres undefined) | - | . | 4.15µM | - | - | -
CN(C)C(=S)NC(=S)Nc1ccc2ccccc2c1 | - | . | . | ? | . | .
CCc1sc(N(C(=O)Cc2ccccc2)c2cccc(F)c2)nc1-c1ccc(C)cc1 | - | ? | ? | - | - | -
COc1ccc(-c2nnc(SCC(=O)Nc3ccc(C(C)=O)cc3)nc2-c2ccc(OC)cc2)cc1 | - | . | . | . | . | -
O=C(CF)NC(NC(=S)Nc1ccccc1O)C(Cl)(Cl)Cl (centres undefined) | -66 | ? | - | - | - | -
COc1ccc(-c2cc3nc(-c4ccccc4)cc(N4CCN(C(=O)c5ccoc5)CC4)n3n2)cc1 | - | . | . | . | . | .
c1ccc(C[C@H]2CNCCN2CC2(c3ccccc3)CC2)cc1 | - | ? | ? | ? | - | 45µM
COc1ccc2[nH]c(=O)c(CN(Cc3nnnn3Cc3ccccc3)CC3CCCO3)cc2c1 (centres undefined) | - | ? | - | - | - | -
O=C1C2CCCN2C(c2ccccc2)N1c1ccc(Cl)cc1 (centres undefined) | -96.6 | - | ? | - | - | -
Cc1cc(=O)[nH]c(SCc2ccc(Cl)cc2Cl)n1 | - | - | - | - | - | -
Cc1cccc(N2CCN(C(=O)Cc3ccccc3[N+](=O)[O-])CC2)c1C | - | - | - | - | - | -
c1ccc(N2CCN(c3ncnc4c3nc3n4CCCC3)CC2)cc1 | -68.2 | . | . | . | . | -
c1ccc2c(c1)Nc1ccncc1S2 | -71 | 15µM | ? | ? | - | -
O=C(O)c1ccc2nc(-c3cc4cc(Cl)ccc4oc3=O)[nH]c2c1 | - | . | . | . | . | -
O=C1OC(c2ccccc2)=C/C1=C/c1cccs1 | - | - | - | - | - | -
CC(C)NC(=O)CSc1cn(CC(=O)N2CCCCCC2)c2ccccc12 | ? | . | . | . | . | -
COc1ccccc1Cc1c(-c2ccco2)nc2ccc(Br)cn12 | - | . | . | . | . | .
CCSc1nc(N)c2c3c(sc2n1)CN(C)CC3 | . | ? | ? | - | - | -
COc1ccc(C2CC(c3ccc(OC)cc3OC(C)=O)=NN2C(=O)c2ccccc2)cc1 (centres undefined) | - | -[0.00184 µM] | ? | - | - | -
O=C1NC(Cc2c[nH]c3ccccc23)C(=O)N1CCOc1ccccc1 (centres undefined) | - | - | ? | - | - | -
O=C(COc1ccc(F)c(Cl)c1)Nc1ccc(N2CCOCC2)cc1 | - | . | . | ? | - | .
Cc1ccn2cc(-c3cccc(S(=O)(=O)N4CC(C)OC(C)C4)c3)nc2c1 (centres undefined) | - | ? | ? | ? | - | -
O=C(NCCOCCn1c(=O)oc2ccccc21)Nc1cccc(Cl)c1 | - | . | . | . | . | -
C(=N\N(Cc1ccccc1)c1ccccc1)/c1cccnc1 | - | 13µM | - | - | - | -
O=C(Cn1cnc2c(OCc3ccccc3)ncnc21)NCCCN1CCCC1=O | - | . | . | 0.56µM | - | .
Cc1nc2cc(N3CCCCC3)c(NC(=O)c3ccncc3)cc2c(=O)n1Cc1ccc(Cl)cc1 | . | . | ? | . | - | -
CCOC1=C2CN(S(=O)(=O)c3ccc(C)cc3)[C@H](c3ccc(CC)cc3)C[C@@H]2N(S(=O)(=O)c2ccc(C)cc2)[C@H](c2ccccc2)C1 | -73 | . | . | . | . | .
